# This is part of a sample that, as a whole, favours compounds with a hit. Of some 79,000 tested, about 15% had one in any assay. Unmarked numbers belong to inactive results. The source made the active and inactive calls. No stated cut-off is given here; in the data, active means growth inhibition above about 70%; inactive means the rest.
# Legend:
# [1] = NCI Yeast Anticancer Drug Screen. Data for the rad50 strain (AID 155);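 further: 0% = growth of vehicle-only cultures of the same strain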; settings: S. cerevisiae rad50 strain growth inhibition; at 50.0 µM; stronger effect = higher value
# Summary of the method: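 Growth of the mutant yeast was measured after compound exposure and referenced to vehicle-treated cultures.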
# [2] = NCI Yeast Anticancer Drug Screen. Data for the mec2-1 strain (AID 157); settings: S. cerevisiae mec2-1 strain, at 50.0 µM, stronger effect = higher value
# Summary of the method: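 Compounds were applied to mec2-1 yeast cells. Their growth was then compared with that of vehicle-treated cultures to give growth inhibition.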
# [3] = NCI Yeast Anticancer Drug Screen. Data for the cln2 rad14 strain (AID 165);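 further: 0% = growth equal to vehicle treated cultures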; settings: S. cerevisiae cln2 rad14 strain, at 50.0 µM, stronger effect = higher value
# Summary of the method: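 Strain: cln2 rad14 yeast, altered in cell cycle control and DNA damage repair. Read-out: growth inhibition vs vehicle.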
# [4] = NCI Yeast Anticancer Drug Screen. Data for the bub3 strain (AID 167); settings: S. cerevisiae bub3 mutant strain, at 50.0 µM, stronger effect = higher value
# Summary of the method: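 Whole-cell yeast assay. The mutant strain was incubated with compounds, and growth inhibition was determined by comparison with vehicle-treated cells.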
# [5] = NCI Yeast Anticancer Drug Screen. Data for the mlh1 rad18 strain (AID 175); settings: S. cerevisiae mlh1 rad18 strain growth inhibition; at 50.0 µM; stronger effect = higher value
# Summary of the method: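 A repair-deficient yeast strain is exposed to test compound, and growth is scored relative to vehicle-treated controls.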
# [6] = NCI Yeast Anticancer Drug Screen. Data for the sgs1 mgt1 strain (AID 161);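 further: 0% = growth of cultures given vehicle only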; settings: S. cerevisiae sgs1 mgt1 strain, at 50.0 µM, stronger effect = higher value
# Summary of the method: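 This yeast growth screen uses a strain with defined DNA-repair lesions; compound-treated growth is compared with vehicle-treated growth.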
Compound,growth inhibition [1],growth inhibition [2],growth inhibition [3] [%],growth inhibition [4],growth inhibition [5],growth inhibition [6] [%]
CC(NC1=CC(=O)c2cccnc2C1=O)C(O)c1ccccc1 (stereo not drawn),82.8% (active),80.8% (active),27.5,64.2%,71.3% (active),
CCN(CC)C(=S)N/N=C/c1ccccn1,89.5% (active),92% (active),,89.8% (active),90.3% (active),
CCN(CC)CCNCc1ccc(Cl)cc1,-16.5%,-38.8%,6.15,-8.7%,-16.1%,
COc1cc2c(cc1OC)C(NC(C)C)CCCC2 (stereo not drawn),-7.6%,9.35%,-23.6,-7.7%,-6.9%,
CC(C)=C1CC(=O)NC1=O,-10.8%,17.1%,6.35,-6.05%,0.55%,
O=S1(=O)c2ccc(cc2)N=CC=Nc2ccc1cc2,5.25%,-11.7%,-2.4,14.3%,12.1%,
OC(COc1ccc2ccccc2c1)COc1ccc2ccccc2c1,-8.55%,-22.1%,-16.3,-11.6%,-5.8%,
CC(=O)OCc1cccc(O)c1C(=O)CCC=C(C)C,-4.4%,-17.1%,-10.9,-6.7%,-63.5%,
O=C(O)c1c(O)ccc(O)c1C(=O)O,-38.5%,-30.8%,-21.1,-8.8%,-11.2%,
c1ccc(-c2cc3c4ccccc4ccn3c2)cc1,15.2%,10.2%,3.65,-2.95%,-5.95%,
CC(=O)OCCn1cnc2c(NCC=C(C)C)ncnc21,-28.4%,-12.4%,0.75,7.5%,-45%,
CCCCN(CCCC)C(=Nc1ccccc1)N(CCCC)CCCC,-13.2%,-3.4%,10,-38.9%,-15.3%,
COC(=O)c1cc(-c2cccnc2)[nH]c(=O)c1C#N,-5.4%,-36.6%,-15.7,-9.7%,-14.2%,
Cc1cc(COCCN(C)C)on1,-3.5%,14.2%,-3.95,11.8%,4.35%,
CC(C)CCCC(C)CCCl (stereo not drawn),3.85%,-1.1%,1.95,3.2%,-0.2%,
CC(=O)CC1CCc2ccc3ccccc3c2C1c1cccc2ccccc12 (stereo not drawn),2.35%,8.2%,26.4,2.4%,25.4%,
CN(C)c1ccc(C=C(c2ccc(N)cc2)c2ccc(N)cc2)cc1,9.25%,-1.05%,-0.6,52.4%,20.6%,
CC1=CC(=O)C(C(O)(C(F)(F)F)C(F)(F)F)C(C)(C)C1 (stereo not drawn),-37.1%,-38%,-23.8,-4.95%,,
Cc1ccc(C2=NO[C@@H]3C(=O)N(c4ccc(Cc5ccc(N6C(=O)[C@H]7C(c8ccc(C)cc8)=NO[C@H]7C6=O)cc5)cc4)C(=O)[C@H]23)cc1,-0.4%,30.1%,32.4,31.1%,20.1%,
O=C(O)/C=C/C(=O)Nc1cccc(C(F)(F)F)c1,-3.5%,0.35%,-6.85,-15.7%,-9.7%,

Compound,growth inhibition [1],growth inhibition [2],growth inhibition [3] [%],growth inhibition [4],growth inhibition [5],growth inhibition [6] [%]
COC(=O)c1nc(N)[nH]c(=O)c1-c1ccc(Cl)cc1,-9.5%,-21.9%,14.8,-12.7%,-47.8%,
CCN(CC)CCNc1ccc2ncn3c4c(OC)cccc4c(=O)c1c23,2.7%,-17.1%,18.4,-46.8%,67.2%,
c1ccc2c(c1)c1c(n2CCOCCN2CCCC2)CCCC1,21.6%,2.6%,27,0%,-55.8%,
CC12CC3CC(C1)CC(NCCO)(C3)C2,-0.8%,-13.7%,-83.7,-5.45%,-4.35%,
O=C1NC(=O)C(c2ccccc2)(C2CCOCC2)N1 (stereo not drawn),11.1%,3.05%,-54.9,-9.65%,28.4%,
CC(=O)Nc1ccc(N)cc1-c1ccc(N)cc1,-2.75%,-16.9%,29.1,5.25%,-18%,
COC(=O)c1cc(=O)c2scc(C)[n+]2[nH]1,-5.4%,-10.8%,9.55,-3.05%,-5.3%,
CCOC(=O)c1[nH]c2nc(N)ncc2c(=O)c1C,-0.15%,-0.95%,43.6,12.8%,11.7%,
COC(=O)N/N=C(\C(=O)Nc1cccc([N+](=O)[O-])c1)c1nc2ccc([N+](=O)[O-])cc2[nH]c1=O,8.65%,-7.75%,14.8,-17.1%,-1.25%,
CCCC(=O)N(CC)CC,11.2%,-8.6%,-15,0%,-20.9%,
NNS(=O)(=O)c1ccc(/C=C2\NC(=O)NC2=O)cc1,-4.45%,1.5%,13.2,-26.4%,23.9%,
CCOC(=O)Cn1/c(=N/N=C(\C)c2ccc([N+](=O)[O-])o2)sc2cc(Cl)ccc21,-5.75%,9.05%,14.3,-4.15%,3.35%,
COCn1cnc2c(=O)n(-c3ccc(OC)cc3)c(=S)n(-c3ccc(OC)cc3)c21,21.1%,-13.7%,-2.65,-21.4%,-53.1%,
CC(C)c1ccc(N=Nc2ccc(N(C)C)cc2)cc1,4.2%,1.85%,-17.9,-4.7%,-5.65%,
CC(=O)OC1C(C)OC(n2cnc3c(=O)[nH]cnc32)C(OC(C)=O)C1OC(C)=O (stereo not drawn),37.1%,9.25%,-7.3,6.25%,27.8%,
COC(=O)c1ccc2cc1Nc1c(C#N)cnc(=S)n1-2,-2.3%,13.4%,23.1,14.5%,18.1%,
COP(=O)(O)OP(=O)(O)OC,1.2%,-29.5%,,13.8%,16.8%,25.2
CCCCCc1c(Cl)nc(Cl)nc1Cl,-14.2%,11.2%,-38.8,26.9%,-18.1%,
Cn1nnnc1CC(=O)O,1.3%,-12.9%,-22.8,-2.05%,-12.5%,
O=C1c2cc3c(cc2CC12Cc1cc4c(cc1C2)CCC4)CCC3,-14.6%,1.4%,7.45,-3%,-1.35%,

# Source: PubChem BioAssay (NCI)
